We go through 39 compounds from PubChem BioAssay (NCI).

Structures are written as SMILES. This is part of a sample that, as a whole, favours compounds with a hit. Of some 83,000 tested, about 20% had one in any assay.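 In brief: 96-well plates, 48 h treatment, single concentration, percent growth endpoint.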 A number with no mark means an inactive call. Activity calls are given as the source filed them. How the source made its calls: active means growth percent below 10; inactive means the rest.

This assay concerns MDA-MB-468 breast. The assay can be described thus: NCI-60 one-dose screen, 48 h (100 = growth as untreated, 0 = no growth, -100 = all killed). Particulars: 10 µM unless noted.
Regarding `Nc1cccc2c1C(=O)c1cccc(NC(=O)c3ccccc3)c1C2=O`, the growth is 10.6%.

Regarding `Cc1cccc(Cc2cnc(NC(=O)CCCOc3ccc(Cl)cc3)s2)c1`, the growth is 3.77% (active).

In the case of `O=C(Nc1nc2cccc(-c3ccc(CN4CCS(=O)(=O)CC4)cc3)n2n1)C1CC1`, the growth is 41.5%.

As to `CCOC(=O)c1cn2ncnc(Oc3ccc(NC(=O)NCCN(CC)CC)c(Cl)c3)c2c1C`, the growth was 52.8%.

Take `CCN(CC)CCN1C(=O)c2cccc3c(-c4ccc5c(c4)ncn5C4CCCCC4)ccc(c23)C1=O`: the growth is -6.34% (active).

As to `Cn1c([N+](=O)[O-])cnc1/C=C1\Oc2ccc(Br)cc2C1=O`, the growth is 13.1%.

In the case of `Oc1c(CCl)cc(Cl)cc1Cc1cc(Cl)cc(Cc2cc(Cl)cc(CCl)c2O)c1O`, the growth was 18.8%.

With `CCn1c(Sc2nnc(NC(C)=O)s2)nc2c1c(=O)n(C)c(=O)n2C`, the growth is 87.5%.

Regarding `NS(=O)(=O)c1ccc(Nc2nc(N/N=C/c3ccccn3)nc(Nc3ccccc3)n2)cc1`, the growth was -29.7% (active).

In the case of `CCOC(=O)n1cc(-c2nonc2-c2cn(C)c3ncccc23)c2ccccc21`, the growth is -8.56% (active).

With `COC1=CC(c2ccc[nH]2)=N/C1=C\c1[nH]c(C)c(C)c1CCC(=O)OCc1ccccc1`, the growth is 15.6%.

On to `CC(C)(C)OC(=O)N1CCc2c(sc3ncnc(N/N=C/c4ccccc4Br)c23)C1`, for which the growth was 71.5%.

Consider `CC(O)c1nc2c(c(=O)n(C)c(=O)n2C)n1C` (centres undefined), for which the growth is 105%.

As to `N#Cc1cccc(CN2CCc3ncn(Cc4ccc(Cl)cc4)c(=O)c3C2)c1`, the growth was -21.8% (active).

With `CCc1c(C)c2ccc(OCC(=O)N=Nc3c(O)[nH]c4ccccc34)c(C)c2oc1=O`, the growth was 18.9%.

`NC(=O)c1c(NC(=O)/C=C/c2cccs2)sc2c1CCC(=O)C2`: the growth is 37.2%.

Turning to `COc1cc2ncnc(Nc3ccc(F)c(Cl)c3)c2cc1OCC(=O)N1CCOCC1`, the growth is -15.9% (active).

Consider `Oc1ccccc1-c1nnc(Cn2c(Cc3cccc4ccccc34)nc3ccccc32)o1`, for which the growth was 105%.

In the case of `COc1ccc(OC)c(Nc2nnc(-c3ccc(Cl)cc3)o2)c1`, the growth is 74.2%.

For the compound `O=C1NN(C(=O)c2ccc(O)cc2)C(c2ccccc2)=N/C1=C\c1cn(-c2ccccc2)nc1-c1ccccc1`, the growth was 110%.

Regarding `COc1cc(OC)c2ccc(=O)oc2c1`, the growth is 103%.

In the case of `O=C(CSc1nnc2sc(Nc3cccc(Cl)c3)nn12)c1ccc(F)cc1`, the growth was 89.5%.

With `CCC1(c2ccccc2)Oc2ccccc2-n2c(C#N)c3ccccc3c2C1=O` (centres undefined), the growth was 104%.

For `O=C(Nc1ccccc1)OCC1OCOC(COC(=O)Nc2ccccc2)C1OC(=O)Nc1ccccc1` (centres undefined), the growth was -1.51% (active).

In the case of `CS(=O)(=O)Nc1cncc(-c2ccc3ncnc(Nc4ccc(F)c(Cl)c4)c3c2)c1`, the growth is -30.3% (active).

On to `CCOC(=O)c1ccc(Nc2sc(C(=O)c3cccc([N+](=O)[O-])c3)c(N)c2C#N)cc1`, for which the growth is 4.24% (active).

With `O=C(NC1CC1)c1ccc(-c2nc3ccc4[nH]ncc4c3c3c2CCCC3)cc1`, the growth is 8.81% (active).

Regarding `O=C(Nc1cc(Nc2ncccc2-c2ncnc3nc[nH]c23)ccc1F)c1cc(C(F)(F)F)cc(C(F)(F)F)c1`, the growth was -24.9% (active).

Regarding `O=C(c1ccccc1)[C@@H](c1ccccc1)[C@]1(O)C(=O)Nc2ccccc21`, the growth was 102%.

Consider `COc1cc(-c2nc(SCCC(C)C)nc(Nc3ccccc3Cl)c2C#N)cc(OC)c1OC`, for which the growth is 108%.

Take `Nc1ccc2c(c1)Cc1cc(N)c(Br)cc1-2`: the growth was 81.9%.

For `CCC1=C[C@@H]2CN(C1)Cc1c([nH]c3ccccc13)[C@@](C(=O)OC)(c1cc3c(cc1OC)N(C=O)[C@H]1[C@@](O)(C(=O)OC)[C@H](OC(C)=O)[C@]4(CC)[C@@H]5C[C@@H]5CN5CC[C@]31[C@@H]54)C2`, the growth was 25.2%.

For `COc1ccc(OC)c(Cn2cc3c(c2-c2ccccc2)CCc2cnoc2-3)c1`, the growth was 29.7%.

For `CN(C)CCCOc1c(Br)cc(/C=C/C(=O)N(C)CCc2cc(Br)c(OCCCN(C)C)c(Br)c2)cc1Br`, the growth is 91.4%.

Turning to `O=C(CCN1C(=O)/C(=C/c2ccc(Cl)cc2)SC1=S)NCCCN1CCOCC1`, the growth was 100%.

Turning to `Cc1ccc(C(=O)Nc2ccccc2C(=O)N/N=C(\c2ccccc2)c2ccccn2)cc1`, the growth was -1.12% (active).

Consider `CCc1ccc(SC2c3ccc(N(CC)CC)cc3Oc3nc(N)c(C#N)c(N)c32)cc1` (centres undefined), for which the growth was -41% (active).

As to `Cc1cc(Br)c(N)c(Br)c1`, the growth is 98.3%.

In the case of `COc1ccc(C(=O)c2cc(C)c(OC)c(C)c2)c(OC)c1OC(=O)C(Cl)Cl`, the growth is 11.4%.
